# Assay results from publication PMC5540273 (PLoS ONE, 2017).
# Where two headings read alike, the source gives them in different places.
# How the values were obtained:
# FGFR1 = conditions: concentration: 1 μM, replicates: in singlicate; n = 1
# FGFR2 = conditions: concentration: 1 μM, replicates: in singlicate; n = 1
# FGFR3 = conditions: concentration: 1 μM, replicates: in singlicate; n = 1
# FGFR4 = conditions: concentration: 1 μM, replicates: in singlicate; n = 1
# FGR = conditions: concentration: 1 μM, replicates: in singlicate; n = 1
# FLT1 = conditions: concentration: 1 μM, replicates: in singlicate; n = 1
# FLT3-autoinhibited = conditions: concentration: 1 μM, replicates: in singlicate; n = 1
# FLT3 = conditions: concentration: 1 μM, replicates: in singlicate; n = 1
# FLT4 = conditions: concentration: 1 μM, replicates: in singlicate; n = 1
# FRK = conditions: concentration: 1 μM, replicates: in singlicate; n = 1
# FYN = conditions: concentration: 1 μM, replicates: in singlicate; n = 1
# GAK = conditions: concentration: 1 μM, replicates: in singlicate; n = 1
# GCN2(Kin.Dom.2,S808G) = system: T1, GCN2(Kin.Dom.2,S808G); conditions: concentration: 1 μM, replicates: in singlicate; n = 1
# T1 construct: gene EIF2AK4
# GRK1 = conditions: concentration: 1 μM, replicates: in singlicate; n = 1
# GRK2 = system: T2, GRK2; conditions: concentration: 1 μM, replicates: in singlicate; n = 1
# T2 construct: gene ADRBK1
# GRK3 = system: T3, GRK3; conditions: concentration: 1 μM, replicates: in singlicate; n = 1
# T3 construct: gene ADRBK2
# GRK4 = conditions: concentration: 1 μM, replicates: in singlicate; n = 1
# GRK7 = conditions: concentration: 1 μM, replicates: in singlicate; n = 1
# GSK3A = conditions: concentration: 1 μM, replicates: in singlicate; n = 1
# GSK3B = conditions: n = 1
# [1] = concentration: 1 μM, replicates: in singlicate
# 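Further: KINOMEscan kinase panel screen.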
smiles,measurement,setting,value
O=C(Nc1n[nH]c2nc(-c3cccc(O)c3)ccc12)C1CC1 [SB-711805],%Inh,FGFR1,18%
same,%Inh,FGFR2,0%
same,%Inh,FGFR3,0%
same,%Inh,FGFR4,0%
same,%Inh,FGR,9%
same,%Inh,FLT1,10%
same,%Inh,FLT3-autoinhibited,21%
same,%Inh,FLT3,13%
same,%Inh,FLT4,0%
same,%Inh,FRK,0%
same,%Inh,FYN,0%
same,%Inh,GAK,23%
same,%Inh,"GCN2(Kin.Dom.2,S808G)",12%
same,%Inh,GRK1,24%
same,%Inh,GRK2,0%
same,%Inh,GRK3,0%
same,%Inh,GRK4,24%
same,%Inh,GRK7,3%
same,%Inh,GSK3A,98.8%
same,%Inh,GSK3B; 1 µM,96.3%
Cl.Cl.NCC(NC(=O)c1cc(-c2cccnc2)c(-c2ccnc3[nH]ccc23)s1)c1ccccc1 (stereo not drawn) [GSK1323434],%Inh,FGFR1,8%
same,%Inh,FGFR2,0%
same,%Inh,FGFR3,39%
same,%Inh,FGFR4,6%
same,%Inh,FGR,42%
same,%Inh,FLT1,17%
same,%Inh,FLT3-autoinhibited,0%
same,%Inh,FLT3,5%
same,%Inh,FLT4,0%
same,%Inh,FRK,15%
same,%Inh,FYN,6%
same,%Inh,GAK,88%
same,%Inh,"GCN2(Kin.Dom.2,S808G)",0%
same,%Inh,GRK1,0%
same,%Inh,GRK2,8%
same,%Inh,GRK3,39%
same,%Inh,GRK4,4%
same,%Inh,GRK7,21%
same,%Inh,GSK3A,34%
same,%Inh,GSK3B; [1],22%
Fc1cc(Cl)ccc1Nc1ccnc2cc(-c3ccc(CN4CCOCC4)o3)ccc12 [GW560109],%Inh,FGFR1,40%
same,%Inh,FGFR2,33%
same,%Inh,FGFR3,26%
same,%Inh,FGFR4,30%
same,%Inh,FGR,91.2%
same,%Inh,FLT1,86%
same,%Inh,FLT3-autoinhibited,6%
same,%Inh,FLT3,53%
same,%Inh,FLT4,88%
same,%Inh,FRK,86%
same,%Inh,FYN,90.9%
same,%Inh,GAK,84%
same,%Inh,"GCN2(Kin.Dom.2,S808G)",13%
same,%Inh,GRK1,5%
same,%Inh,GRK2,0%
same,%Inh,GRK3,46%
same,%Inh,GRK4,2%
same,%Inh,GRK7,0%
same,%Inh,GSK3A,1%
same,%Inh,GSK3B; [1],24%
CC(C)c1nc(-c2cccc(NS(=O)(=O)c3c(F)cccc3F)c2)c(-c2ccnc(Nc3ccc(N4CCOCC4)nc3)n2)s1.Cl [GSK1723980],%Inh,FGFR1,14%
same,%Inh,FGFR2,0%
same,%Inh,FGFR3,4%
same,%Inh,FGFR4,0%
same,%Inh,FGR,98.4%
same,%Inh,FLT1,98.3%
same,%Inh,FLT3-autoinhibited,0%
same,%Inh,FLT3,66%
same,%Inh,FLT4,99.9%
same,%Inh,FRK,96.3%
same,%Inh,FYN,98.6%
same,%Inh,GAK,91.2%
same,%Inh,"GCN2(Kin.Dom.2,S808G)",100%
same,%Inh,GRK1,9%
same,%Inh,GRK2,0%
same,%Inh,GRK3,0%
same,%Inh,GRK4,0%
same,%Inh,GRK7,0%
same,%Inh,GSK3A,74%
same,%Inh,GSK3B; [1],15%
COc1cccc(CC(=O)N2CCc3cc(-c4cn(C)c5ncnc(N)c45)ccc32)c1 [GSK2608899],%Inh,FGFR1,22%
same,%Inh,FGFR2,0%
same,%Inh,FGFR3,0%
same,%Inh,FGFR4,0%
same,%Inh,FGR,15%
same,%Inh,FLT1,59%
same,%Inh,FLT3-autoinhibited,0%
same,%Inh,FLT3,66%
same,%Inh,FLT4,0%
same,%Inh,FRK,0%
same,%Inh,FYN,9%
same,%Inh,GAK,31%
same,%Inh,"GCN2(Kin.Dom.2,S808G)",70%
same,%Inh,GRK1,0%
same,%Inh,GRK2,0%
same,%Inh,GRK3,0%
same,%Inh,GRK4,9%
same,%Inh,GRK7,0%
same,%Inh,GSK3A,0%
same,%Inh,GSK3B; [1],15%
NCCC(NC(=O)c1cc(Br)c(-c2ccnc3[nH]ccc23)s1)c1ccccc1.O=C(O)C(F)(F)F.O=C(O)C(F)(F)F (stereo not drawn) [GSK1307810],%Inh,FGFR1,73%
same,%Inh,FGFR2,74%
same,%Inh,FGFR3,45%
same,%Inh,FGFR4,36%
same,%Inh,FGR,13%
same,%Inh,FLT1,73%
same,%Inh,FLT3-autoinhibited,25%
same,%Inh,FLT3,88%
same,%Inh,FLT4,39%
same,%Inh,FRK,22%
same,%Inh,FYN,0%
same,%Inh,GAK,83%
same,%Inh,"GCN2(Kin.Dom.2,S808G)",0%
same,%Inh,GRK1,100%
same,%Inh,GRK2,82%
same,%Inh,GRK3,96.4%
same,%Inh,GRK4,72%
same,%Inh,GRK7,89%
same,%Inh,GSK3A,0%
same,%Inh,GSK3B; [1],20%
Cc1cccc(Nc2nc(N[C@H]3CCCC[C@H]3N)ncc2C(N)=O)c1.Cl [GSK986310],%Inh,FGFR1,24%
same,%Inh,FGFR2,4%
same,%Inh,FGFR3,3%
same,%Inh,FGFR4,15%
same,%Inh,FGR,56%
same,%Inh,FLT1,43%
same,%Inh,FLT3-autoinhibited,1%
same,%Inh,FLT3,23%
same,%Inh,FLT4,24%
same,%Inh,FRK,19%
same,%Inh,FYN,52%
same,%Inh,GAK,55%
same,%Inh,"GCN2(Kin.Dom.2,S808G)",72%
same,%Inh,GRK1,0%
same,%Inh,GRK2,0%
same,%Inh,GRK3,17%
same,%Inh,GRK4,6%
same,%Inh,GRK7,1%
same,%Inh,GSK3A,24%
same,%Inh,GSK3B; [1],19%
N#Cc1cnc2cc(-c3cnc(CNCCN4CCOCC4)s3)ccc2c1Nc1ccc(Oc2ccccc2)cc1 [GW664114],%Inh,FGFR1,0%
same,%Inh,FGFR2,0%
same,%Inh,FGFR3,2%
same,%Inh,FGFR4,0%
same,%Inh,FGR,96.7%
same,%Inh,FLT1,53%
same,%Inh,FLT3-autoinhibited,7%
same,%Inh,FLT3,70%
same,%Inh,FLT4,22%
same,%Inh,FRK,17%
same,%Inh,FYN,93.2%
same,%Inh,GAK,43%
same,%Inh,"GCN2(Kin.Dom.2,S808G)",100%
same,%Inh,GRK1,0%
same,%Inh,GRK2,0%
same,%Inh,GRK3,27%
same,%Inh,GRK4,0%
same,%Inh,GRK7,0%
same,%Inh,GSK3A,6%
same,%Inh,GSK3B; [1],10%
CN(c1ccc(F)c(NC(=O)c2cccc(OC(C)(C)C#N)c2Cl)c1)c1ccc2nc(NC(=O)C3CC3)sc2n1,%Inh,FGFR1,48%
same,%Inh,FGFR2,72%
same,%Inh,FGFR3,8%
same,%Inh,FGFR4,26%
same,%Inh,FGR,84%
same,%Inh,FLT1,95.8%
same,%Inh,FLT3-autoinhibited,0%
same,%Inh,FLT3,96.7%
same,%Inh,FLT4,99.8%
same,%Inh,FRK,71%
same,%Inh,FYN,79%
same,%Inh,GAK,0%
same,%Inh,"GCN2(Kin.Dom.2,S808G)",0%
same,%Inh,GRK1,0%
same,%Inh,GRK2,0%
same,%Inh,GRK3,6%
same,%Inh,GRK4,4%
same,%Inh,GRK7,21%
same,%Inh,GSK3A,4%
same,%Inh,GSK3B; [1],0%
